The list is not random: actives were taken first. Their share in the collection is about 12%.
PLK1 PBD block – qHTS for Inhibitors of PLK1-PDB (polo-like kinase 1 - polo-box domain): Primary Screen; Serine/threonine-protein kinase PLK1 (Homo sapiens), P53350; Potency, µM, inactives show max response, negative = inhibition, usual class: inhibitors; Plk1 PBD binding of FITC phosphopeptide, fluorescence polarization; hit rate 2.8% among 360,000; AID 720504, 2013; further: potency means the concentration at half of the fitted maximal effect; series mostly up to about 57 µM; on the % scale 0 is the no-effect control and ±100 the full control effect; nearly all actives have a fitted effect of over 65% in size
JMJD2A Tudor – qHTS Assay for Inhibitors of JMJD2A-Tudor Domain; Lysine-specific demethylase 4A (Homo sapiens), O75164; AlphaScreen JMJD2A-Tudor / H3K4me3 peptide binding; Potency, µM (doses to about 114 µM), for the others: at the highest dose activity change, negative = inhibition, actives largely listed as inhibitors; hit rate 4.4% among 390,000; further: potency means the concentration at half of the fitted maximal effect; on the % scale 0 is the no-effect control and ±100 the full control effect; nearly all actives have a fitted effect of over 50% in size
PI5P4K alpha inh – qHTS for Inhibitors of phosphatidylinositol 5-phosphate 4-kinase (PI5P4K) | hit rate 1.2% among 330,000 | max response, % | Phosphatidylinositol 5-phosphate 4-kinase type-2 alpha (Homo sapiens), P48426 | PI5P4Kalpha enzyme, ADP-Glo luminescence, 60 min; stronger effect = lower value | AID 652105, 2013; active means max response of -50% or lower; inconclusive means between -30% and -50%; inactive means -30% or higher; further: value at the top dose of about 77 µM; on the % scale 0 is the no-effect control and ±100 the full control effect
Target sequence (P48426 whole entry, looked up): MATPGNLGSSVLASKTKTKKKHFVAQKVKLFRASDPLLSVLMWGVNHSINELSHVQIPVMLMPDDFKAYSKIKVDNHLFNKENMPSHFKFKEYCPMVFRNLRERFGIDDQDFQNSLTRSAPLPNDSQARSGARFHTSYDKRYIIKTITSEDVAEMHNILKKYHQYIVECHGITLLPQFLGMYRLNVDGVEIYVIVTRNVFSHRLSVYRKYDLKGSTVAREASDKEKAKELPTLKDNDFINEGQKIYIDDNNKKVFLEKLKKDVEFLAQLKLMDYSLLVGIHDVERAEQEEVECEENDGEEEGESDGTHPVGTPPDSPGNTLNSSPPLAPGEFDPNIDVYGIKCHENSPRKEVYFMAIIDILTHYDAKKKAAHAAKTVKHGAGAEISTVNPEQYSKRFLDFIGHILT
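ADP-Glo luminescence end-point after a 60 min room-temperature kinase reaction. PI5P4Kalpha and substrate in HEPES pH 7.4 buffer with EGTA, 0.1% CHAPS and 5% DMSO; ATP at 5 microM final.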
G9a block – qHTS Assay for Inhibitors of Histone Lysine Methyltransferase G9a; hit rate 8.8% among 350,000; G9a H3K9 monomethylation, AlphaScreen, 2 h; AID 504332, 2011; Potency, µM (doses to about 102 µM), without a hit: top-dose activity, negative = inhibition, usual class: inhibitors; Histone-lysine N-methyltransferase EHMT2 (Homo sapiens), Q96KQ7; further: potency means the concentration at half of the fitted maximal effect; on the % scale 0 is the no-effect control and ±100 the full control effect; nearly all actives have a fitted effect of over 75% in size
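AlphaScreen read-out: biotin-H3K9 peptide (500 nM) methylation by 20 nM enzyme with 20 uM SAM, 2 h at room temperature after 15 min compound preincubation; anti-monomethyl H3K9 antibody plus donor/acceptor beads, 10 min dark.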
HP1b binding inh – HTS for Inhibitors of HP1-beta Chromodomain Interactions with Methylated Histone Tails | Chromobox protein homolog 1 (Homo sapiens), P83916 | hit rate 0.56% among 390,000 | AlphaScreen HP1-beta / biotin-H3K9me3 peptide binding | Potency, µM (top dose mostly 114 µM), without a hit: at the top dose activity change, negative = inhibition, hits mostly inhibitors; further: potency means the concentration at half of the fitted maximal effect; nearly all actives have a fitted effect of over 70% in size
Target sequence (P83916 whole entry, looked up): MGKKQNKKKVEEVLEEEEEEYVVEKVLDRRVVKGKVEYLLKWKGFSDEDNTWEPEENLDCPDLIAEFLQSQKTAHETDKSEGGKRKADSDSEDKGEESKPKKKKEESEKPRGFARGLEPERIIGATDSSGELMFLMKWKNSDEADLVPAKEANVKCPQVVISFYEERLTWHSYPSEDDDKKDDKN
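Compound inhibition of the preformed complex between 50 nM HP1-beta and 50 nM biotinylated H3K9me3 peptide was read by AlphaScreen. Buffer was PBS pH 7.4 with 0.01% Tween-20. Incubations ran 30 min at room temperature, with 10 ug/mL donor/acceptor beads.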
BAZ2B inh – qHTS Assay for Inhibitors of BAZ2B; Bromodomain adjacent to zinc finger domain protein 2B (Homo sapiens), Q9UIF8; AlphaScreen BAZ2B-H3K14Ac peptide displacement; Potency, µM (series often up to 114 µM), inactives show at the highest dose activity change, negative = inhibition, usual class: inhibitors; hit rate 4.4% among 360,000; AID 504333, 2011; further: potency means the concentration at half of the fitted maximal effect; on the % scale 0 is the no-effect control and ±100 the full control effect; nearly all actives have a fitted effect of over 60% in size
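AlphaScreen displacement of biotin-H3(5-23)K14Ac peptide (50 nM final) from BAZ2B (50 nM final) in PBS pH 7.4, 0.01% Tween-20; complex preformed 30 min RT, then compounds (top 110 uM) 30 min RT, beads 20 min dark.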
ADP-Glo counter – qHTS for Inhibitors of PI5P4K: ADP-Glo counter assay. shares compounds with PI5P4K alpha inh. ADP-Glo detection counter-screen, luciferase luminescence, no enzyme. Potency, µM (highest dose often 76.9 µM), inactives show at the top dose activity change, negative = inhibition, actives largely listed as inhibitors. 1,100 tested, under 10 active
An asterisk follows results filed as active; ? = inconclusive; . = no result given; [ ] = dose if it differs, or a comment. Unless noted, the call rests on the fitted dose curve; in most records, active means well fitted curve in the direction sought with a large enough effect; inconclusive means small, poorly fitted or top-dose-only effect, or another doubt; inactive means no such curve, though single readings can be large; an effect the other way counts as inactive or inconclusive.

SMILES | PLK1 PBD block | JMJD2A Tudor | PI5P4K alpha inh | G9a block | HP1b binding inh | BAZ2B inh | ADP-Glo counter
Cc1cc(N2CCCCC2)nc(SCC(=O)c2ccccc2)n1 | -12% | -6% | 0 | ? | 37% | -4% | .
O=[N+]([O-])c1ccc(/C=N/N/C(=N/c2ccccn2)c2ccccn2)cc1 | -4% | -29% | . | 10%[12.7 µM] | 23% | -3% | .
COCCOC(=O)c1[nH]c2c(c1C)C(=O)CC(c1ccc(N(C)C)cc1)C2 (stereo not drawn) | -6% | ? | -20 | ? | -16% | ? | .
Cn1c(=O)c2[nH]c(-c3ccc(S(=O)(=O)O)cc3)nc2n(C)c1=O | 0% | ? | -54* | 23%[12.7 µM] | 28% | . | -4%
COc1ccc2c(c1)C1=NN(/C(C)=C/C(C)=O)C(c3ccc(F)cc3)C1CC2 (stereo not drawn) | 2% | ? | -12 | -14%[59 µM] | -14% | 1% | .
O=C(CCN1CCCCO1)N1CCCC(Nc2ccc(F)c(F)c2)C1 (stereo not drawn) | -7% | -14% | 4 | 28% | 27% | -2% | .
CCN(CC(=O)Nc1c(F)cccc1F)C(=O)Cc1ccc(S(=O)(=O)N2CCOCC2)s1 | -2% | -8% | 3 | -2% | 35% | -20% | .
N#Cc1c(SCC(=O)Nc2ccccc2C(F)(F)F)sc2c(O)cc(=O)[nH]c12 | -17% | -14% | ? | -15%[59 µM] | 14% | -24% | .
Cc1ccc2c(NC(=O)c3ccc(Br)o3)cccc2n1 | -9% | -4% | -3 | . | 21% | -6% | .
COc1ccc(C2CC3(O)CC(C#N)(C(=O)N3)C2(C#N)C#N)cc1 (stereo not drawn) | -1% | 7% | 4 | -8% | 61% | -11% | .
COc1ccc(NC(=O)CSc2nnc(-c3ccco3)c(-c3ccco3)n2)cc1OC | ? | ? | -52* | 7.1µM* | ? | -9% | -1%
O=c1cc(CSc2nnc(-c3cccs3)n2Cc2ccccc2)nc2sc3ccccc3n12 | -20% | -35% | -51* | ? | 22% | 45µM* | 6%
CCCCNC(=S)Nc1ccc(C(F)(F)F)cc1 | -1% | 20% | 8 | 44% | 57% | 8% | .
O=C(CSc1nc(O)cc(=O)n1-c1ccccc1)Nc1nc2ccccc2s1 | -25% | -33% | -66* | 1% | 17% | ? | 2%
CC(=O)c1ccc(NC(=O)c2cnn3ccccc23)cc1 | -2% | 2% | -76* | 2% | 44% | -8% | -8%
CCCn1c(SCC(=O)N2c3ccccc3Sc3ccccc32)nc2c1c(=O)n(C)c(=O)n2C | -12% | -23% | -3 | 12%[12.7 µM] | 5% | 1% | -9%
Cc1ccc(C)c(OC(C)C(=O)Nc2ccc(S(=O)(=O)Nc3nccs3)cc2)c1 (stereo not drawn) | -18% | -33% | -62* | 11µM* | ? | -28% | 0%
O=C(c1cccc(-n2cccc2)c1)N1CCN(S(=O)(=O)c2ccccc2)CC1 | ? | 5.6µM* | -69* | 5%[2.33 µM] | 13µM* | 8.9µM* | 3%
O=C(Nc1ccc(N2CCOCC2)c(S(=O)(=O)Nc2ccc(Cl)cc2)c1)c1ccc(=O)[nH]n1 | -25% | ? | -62* | . | -6% | . | -6%
Cc1ccccc1NC(=O)c1c(F)c(F)c(F)c(F)c1F | -8% | -11% | . | 0%[12.7 µM] | 18% | 8% | .
O=C(c1ccc(F)cc1)c1cc2ccc(O)cc2oc1=O | -19% | -2% | -73* | 11% | 51% | -33% | ?
CCOC(=O)C1(C)CCCN(C(=O)c2ccccc2C(F)(F)F)C1 (stereo not drawn) | -11% | . | -79* | . | . | . | -5%
COC(=O)C1=C(C)NC(C)=C(C(=O)OC)C1C(=O)OCC(=O)NC1CCCCC1C (stereo not drawn) | 0% | . | -10 | . | . | . | .
O=C(O)c1cc2ccccc2c2c1C(=O)c1ccccc1-2 | -1% | . | -14 | . | . | . | .
Cc1ccc(CNc2nc(NCc3ccccc3)nc3ccsc23)c(C)c1 | -2% | . | . | . | . | . | -2%
SMILES | PLK1 PBD block | JMJD2A Tudor | PI5P4K alpha inh | G9a block | HP1b binding inh | BAZ2B inh | ADP-Glo counter
Oc1c(C(c2ccccc2)N2CCOCC2)ccc2ccccc12 (stereo not drawn) | 1.2µM* | 10µM* | -71* | . | 14µM* | . | -6%
O=C(COC(=O)c1ccc(Cl)nc1)Nc1cc(S(=O)(=O)N2CCOCC2)ccc1Cl | -1% | ? | 9 | . | 22% | . | .
COc1cc(CNc2ccc(N3CCCC3)cc2)cc(Cl)c1OC | 21µM* | 10µM* | -66* | 3.5µM* | 14µM* | 35µM* | -4%
CCOC(=O)CSc1ccc2nnc(-c3cccs3)n2n1 | -28% | -35% | -51* | 10µM* | 39% | 5% | -7%
CC(C)NC(=O)c1sc2ncccc2c1-n1cccc1 | . | -5% | . | 6%[59 µM] | 42%[57 µM] | 7% | .
O=C(NCCc1nc2ccccc2n1CCCOc1ccc2ccccc2c1)C1CCCCC1 | . | -4%[57.1 µM] | . | . | 7%[57 µM] | . | .
O=C(Nc1nnc(C2=COCCO2)o1)C1CCCCC1 | 2% | ? | -1 | -23% | 26% | . | .
O=S(=O)(c1ccc(Br)cc1)N1CCCc2ccccc21 | -8% | 121% | 2 | 217% | 180% | 82% | -5%
NC(=O)c1ccc(-n2c(CCC(=O)O)ccc2-c2cccs2)cc1 | -13% | -26% | -80* | 28µM* | ? | -32% | 2%
O=C(O)c1sccc1NC(=O)c1c(Cl)cccc1Cl | -2% | -16% | -55* | -2% | -3% | 2% | 2%
CCC(=O)Oc1ccc(-c2cnc3ccccc3n2)cc1 | -6% | 5% | . | -48%[59 µM] | 21% | 18% | .
NC(=O)c1ccsc1NC(=O)COC(=O)c1nc(Cl)ccc1Cl | -9% | -13% | -53* | ? | 22% | -5% | -3%
CC(C)CN(C(=O)COC(=O)c1cc2ccccc2cc1O)c1c(N)n(Cc2ccccc2)c(=O)[nH]c1=O | -2% | -24% | -13 | . | 4% | . | .
CC(=O)Nc1ccc(N2CCCCC2)cc1 | -2% | -11% | . | ? | 14% | -6% | .
Cn1c(SCc2n[nH]c(=S)o2)nnc1-c1ccccc1 | -20% | ? | -13 | ? | 30% | 1% | .
COc1cccc2c1C(CCCC(=O)O)CCC2 (stereo not drawn) | -3% | -6% | -1 | . | 12%[57 µM] | . | .
